The full list was thinned out, with hits kept by preference.
STK33 kin inh: STK33 kinase inhibitors, primary screen, biochemical, luminescence, ADP-Glo, MBP substrate. Serine/threonine-protein kinase 33 (Homo sapiens), Q9BYT3. actives 0.44% (n = 27,000). inhibition, % at 12.5 µM; in the data active = inhibition above about 20%; inconclusive = no clear call, values can overlap the other calls
Target sequence (Q9BYT3 whole entry, looked up): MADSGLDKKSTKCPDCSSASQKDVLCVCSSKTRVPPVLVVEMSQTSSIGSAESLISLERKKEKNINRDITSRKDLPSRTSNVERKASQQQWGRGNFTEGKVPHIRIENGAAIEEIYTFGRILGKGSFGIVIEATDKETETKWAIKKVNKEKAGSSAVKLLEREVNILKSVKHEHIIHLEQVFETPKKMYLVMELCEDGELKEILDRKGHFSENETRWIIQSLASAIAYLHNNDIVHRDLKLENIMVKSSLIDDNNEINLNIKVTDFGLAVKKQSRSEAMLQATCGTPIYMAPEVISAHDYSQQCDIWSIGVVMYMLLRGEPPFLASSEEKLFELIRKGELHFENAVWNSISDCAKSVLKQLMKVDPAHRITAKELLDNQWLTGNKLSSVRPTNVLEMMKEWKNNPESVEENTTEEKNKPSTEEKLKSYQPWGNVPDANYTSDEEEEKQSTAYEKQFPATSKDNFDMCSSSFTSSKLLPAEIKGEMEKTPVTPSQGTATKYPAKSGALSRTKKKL
NOMO-1 viab: NOMO-1 AML cell viability reduction, primary screen, STK33 inhibitor project, CellTiter-Glo luminescence; actives 7.5% (n = 37,000); NOMO-1 AML viability, 72 h; inhibition, % (concentration not given with the values); in the data active = inhibition above about 80%; inconclusive = no clear call, values can overlap the other calls
PD-1 reverse act: activators reversing PD-1 mediated T-cell inhibition, primary screen, luminescence, primary human CD4 T cells, PD-L1 beads | 29,000 tested, under 10 active | AID 2316, 2010 | CellTiter-Glo 96 h | activation, % (test concentration not listed); call rule not given here;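 note: 0% = median vehicle wells and 100% = positive control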
Starred values were filed as active, the others as inactive; ? = inconclusive; · = no result given.

SMILES | STK33 kin inh | NOMO-1 viab | PD-1 reverse act
CC(C)(C)C(=O)CC(Nc1ccccc1)c1ccc(Cl)cc1 (stereo not given) | · | -15 | 2
C[C@@H]1CN([C@@H](C)CO)C(=O)c2cccc(NS(=O)(=O)c3ccc(Cl)cc3)c2O[C@H]1CN(C)Cc1ccc(C(=O)Nc2ccccc2N)cc1 | · | 48 | 0
CC12CC3(C)CC(C)(C1)CC(CN=Cc1ccc(O)cc1)(C2)C3 | · | 112* | -2
CCc1ccc(N2C(N)=C(C#N)C(c3cccc(Cl)c3)c3c(C)noc32)cc1 (stereo not given) | · | -11 | 1
O=C(CSc1nnc(-c2cccc([N+](=O)[O-])c2)o1)c1ccc2c(c1)OCCO2 | 4 | 38 | 2
Cc1ccc(N(CC(=O)Nc2cccc3ccccc23)S(C)(=O)=O)cc1Cl | 1 | 28 | 1
COC(=O)c1ccc(C(=O)OC)c(NS(=O)(=O)c2ccc3c(c2)OCCO3)c1 | -1 | 48 | -1
C[C@@H]1CN([C@H](C)CO)C(=O)Cc2cc(NC(=O)Nc3ccc(C(F)(F)F)cc3)ccc2O[C@H]1CN(C)CC1CCCCC1 | -5 | 116* | -9
C[C@H]1CN([C@@H](C)CO)C(=O)c2cccc(NC(=O)Nc3ccc4c(c3)OCO4)c2O[C@@H]1CN(C)Cc1ccccc1 | · | 55 | ·
COc1cccc(NC(=O)CCc2nc(-c3ccccc3Cl)no2)c1 | -8 | -3 | -1
C[C@@H]1CCCCO[C@@H](CN(C)S(=O)(=O)c2ccc(Cl)cc2)[C@@H](C)CN([C@H](C)CO)C(=O)c2cc(NS(=O)(=O)c3ccc(Cl)cc3)ccc2O1 | 0 | 91* | ·
C[C@H](CO)N1C[C@H](C)[C@@H](CN(C)C(=O)Nc2ccc(C(F)(F)F)cc2)Oc2c(NC(=O)Nc3cccc4ccccc34)cccc2C1=O | · | 100* | -5
COC(=O)c1cc(OC)c(OC)cc1NC(=O)COc1ccc2ccccc2c1Br | -3 | -17 | 0
C=CCN1CCc2c(cc(O)c(O)c2Cl)C(c2ccccc2)C1 (stereo not given) | 0 | 117* | ·
Cc1coc(C)c1C(=O)CC1(O)C(=O)N(Cc2ccccc2)c2ccccc21 (stereo not given) | 0 | 16 | 2
CN1C(=O)c2ccc(C(=O)Nc3ccc(OCC(=O)O)cc3)cc2C1=O | -4 | -12 | 0
Cc1cccc(OCC(O)Cn2cnc3cc(C)c(C)cc32)c1 (stereo not given) | -2 | 36 | ·
COc1ccc(CN(C)C[C@H]2Oc3c(NC(=O)Nc4ccccc4)cccc3C(=O)N([C@@H](C)CO)C[C@H]2C)cc1 | · | 2 | ·
O=C(COc1cccc2ccccc12)Nc1ccccc1C(=O)O | -2 | -8 | 2
COC(=O)C1=CO[C@@H](O[C@@H]2O[C@H](CO)[C@@H](O)[C@H](O)[C@H]2O)[C@@H]2[C@@H](CO)C=C[C@H]12 | -4 | -3 | 1
C[C@@H]1CN([C@@H](C)CO)C(=O)c2cc(NC(=O)Cc3cn(C)c4ccccc34)ccc2O[C@H]1CN(C)Cc1ccncc1 | · | 109* | -3
CCN1C(=O)C(=Cc2c(O)n(CC)c(=O)n(CC)c2=O)C(=O)N(CC)C1=O | -2 | 0 | -1
Cc1ccc(C(=O)CSc2nc(C)nc3sc4c(c23)CCCC4)cc1 | 0 | 18 | 0
O=C(CC1(O)C(=O)N(C/C=C/c2ccccc2)c2ccccc21)c1ccccn1 (stereo not given) | 6 | 123* | -6
C[C@@H]1CN([C@@H](C)CO)C(=O)c2cccc(NC(=O)Nc3ccc(F)cc3)c2O[C@@H]1CN(C)S(=O)(=O)c1ccc(F)cc1 | · | 85* | ·
SMILES | STK33 kin inh | NOMO-1 viab | PD-1 reverse act
C[C@H]1CN([C@@H](C)CO)C(=O)Cc2cc(NC(=O)Nc3ccc(C(F)(F)F)cc3)ccc2O[C@H]1CN(C)Cc1ccc(Oc2ccccc2)cc1 | -4 | 26 | 1
CC(=O)O[C@@H]1C[C@@H](C)[C@](O)(CCC2=CC(=O)OC2)[C@@]2(C)CCCC(C)(C)C12 (stereo not given in full) | -5 | 104* | -3
COc1ccc(/C=C2\C(=O)c3ccccc3OC2c2ccccc2)cc1 (stereo not given) | · | 120* | 0
C[C@@H]1CN([C@H](C)CO)C(=O)c2cc(NC(=O)Nc3ccc4c(c3)OCO4)ccc2O[C@H]1CN(C)Cc1ccncc1 | 7 | -6 | 2
CC(=O)NCc1c(F)cccc1Cl | -3 | 9 | 2
Cc1ccc(NC(=O)Cn2cnc3sc(C(=O)OC(C)C)c(C)c3c2=O)cc1 | -2 | 66 | -2
CC(C)(C)c1cc(-c2nnc(-c3cccs3)o2)n(Cc2ccc(F)cc2)n1 | 5 | 62 | -11
COc1ccc(CC(=O)NC2CCCCC2)cc1OC | · | 16 | 0
C[C@H](CO)N1C[C@H](C)[C@@H](CN(C)Cc2ccc(Cl)c(Cl)c2)Oc2c(NS(=O)(=O)c3ccc(F)cc3)cccc2C1=O | · | 19 | ·
COC(=O)c1c(NC(=O)CC2Nc3cccc4cccc(c34)NC2=O)sc(C)c1C (stereo not given) | 0 | 56 | -3
Cc1ccc(S(=O)(=O)Nc2cccc3c2O[C@H](CN(C)Cc2ccc(Cl)c(Cl)c2)[C@H](C)CN([C@@H](C)CO)C3=O)cc1 | · | 104* | ·
C[C@@H]1CN([C@@H](C)CO)C(=O)Cc2cc(NC(=O)Nc3ccc4c(c3)OCO4)ccc2O[C@@H]1CN(C)Cc1ccc(Cl)c(Cl)c1 | 1 | 39 | -2
Cc1cc(C)nc(S/C=C/C(=O)c2ccc(Cl)cc2)n1 | · | 121* | -1
O=c1[nH]c2ccccc2c2ccccc12 | 31* | 0 | 5
C[C@@H]1CN([C@H](C)CO)C(=O)Cc2cc(NC(=O)CCCCCC(=O)Nc3ccccc3N)ccc2O[C@@H]1CN(C)Cc1ccncc1 | · | 24 | 0
CS/C(NCC1CC1)=C(/C#N)C(=O)c1ccc(Cl)cc1 | · | 111* | -7
CC(=O)N1CCN(c2ccc(OCC3CO[C@](Cn4ccnc4)(c4ccc(Cl)cc4Cl)O3)cc2)CC1 (stereo not given in full) | 5 | 107* | ·
C[C@@H]1CCCCO[C@@H](CN(C)C(=O)Nc2ccc(C(F)(F)F)cc2)[C@@H](C)CN([C@H](C)CO)C(=O)c2cc(NS(=O)(=O)c3ccc(F)cc3)ccc2O1 | 2 | 110* | -8
Cc1cc(C)nc(SCC(=O)Nc2cc([N+](=O)[O-])ccc2C)n1 | 2 | 11 | 0
CS(=O)(=O)N(CC(=O)Nc1cc(Cl)ccc1Cl)c1cc(Cl)c(Cl)cc1Cl | ? | 16 | 0
